# Data reported in paper PMC4336329 (PLoS ONE, 2015).
# Out of some 310,000 compounds screened, about 14,000 (4.5%) showed an effect of 50% or more. Effects have a minus sign here. Many of the other results were omitted from the sample, so strong results are more common in it than they were.
# Molecular target: human ether-à-go-go-related gene (hERG) potassium channel (human, UniProt Q12809)
# Assay: primary screen, population patch clamp on CHO cells stably expressing hERG; higher = less effect of the substance
# 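Further: peak tail current of the secondary pulse compared with the same well before compound.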
# Chain of human ether-à-go-go-related gene (hERG) potassium channel (Q12809 whole entry, looked up): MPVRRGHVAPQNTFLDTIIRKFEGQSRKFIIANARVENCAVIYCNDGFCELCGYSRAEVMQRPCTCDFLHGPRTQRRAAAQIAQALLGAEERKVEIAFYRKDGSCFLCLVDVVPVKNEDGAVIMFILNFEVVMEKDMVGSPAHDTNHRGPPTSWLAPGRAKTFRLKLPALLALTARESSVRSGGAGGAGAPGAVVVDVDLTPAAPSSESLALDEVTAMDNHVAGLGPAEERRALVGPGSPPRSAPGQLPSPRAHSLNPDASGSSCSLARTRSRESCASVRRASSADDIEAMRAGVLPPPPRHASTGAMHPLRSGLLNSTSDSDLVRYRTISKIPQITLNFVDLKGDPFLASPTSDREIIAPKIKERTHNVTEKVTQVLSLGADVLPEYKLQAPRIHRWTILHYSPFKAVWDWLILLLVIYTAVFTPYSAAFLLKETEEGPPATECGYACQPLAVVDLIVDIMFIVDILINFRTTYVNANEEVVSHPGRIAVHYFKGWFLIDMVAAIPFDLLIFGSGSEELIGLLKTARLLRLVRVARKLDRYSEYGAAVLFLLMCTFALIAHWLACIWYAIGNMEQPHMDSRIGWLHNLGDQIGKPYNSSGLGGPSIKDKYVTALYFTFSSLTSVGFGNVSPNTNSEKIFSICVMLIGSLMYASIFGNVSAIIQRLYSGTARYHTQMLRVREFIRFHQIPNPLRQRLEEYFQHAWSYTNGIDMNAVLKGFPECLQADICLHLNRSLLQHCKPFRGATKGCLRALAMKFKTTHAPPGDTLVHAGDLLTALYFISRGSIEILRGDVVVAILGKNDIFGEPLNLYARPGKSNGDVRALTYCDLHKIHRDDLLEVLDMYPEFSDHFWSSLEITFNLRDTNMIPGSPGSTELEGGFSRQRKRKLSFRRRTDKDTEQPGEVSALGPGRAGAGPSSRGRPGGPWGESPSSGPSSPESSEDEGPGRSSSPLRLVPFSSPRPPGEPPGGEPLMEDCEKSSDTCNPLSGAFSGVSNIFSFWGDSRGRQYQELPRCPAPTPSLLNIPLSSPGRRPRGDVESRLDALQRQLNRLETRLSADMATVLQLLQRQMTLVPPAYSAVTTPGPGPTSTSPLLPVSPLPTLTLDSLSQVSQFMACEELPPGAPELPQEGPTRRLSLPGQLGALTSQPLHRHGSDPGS
row,SMILES,"hERG current change (%, negative = inhibition) at 10uM [%]"
1,CC(=O)N1CCN=C1SCc1cccc(Cl)c1,-3.91
2,COc1cc2c(cc1OC)C(c1cccc(C)c1)CC(=O)N2 (stereo not drawn),-10.5
3,C[C@]1(C(=O)NCCCNc2ncc(C(F)(F)F)cc2Cl)C=C[C@@H](Cc2ccccc2)N1C(=O)c1ccccc1,7.01
4,Cn1c(=O)c2c(ncn2CC(=O)Nc2ccccc2)n(C)c1=O,13.9
5,Cc1ccc(CN2CCSc3ccc(C(=O)NC4CCN(Cc5ccccc5)CC4)cc32)cc1,8.21
6,CC(NC(=O)Nc1nnc(C(F)(F)F)s1)(C(F)(F)F)C(F)(F)F,-7.61
7,COc1ccc(-c2c(C(F)(F)F)oc3cc(OCC(=O)Nc4ccccc4C(F)(F)F)ccc3c2=O)cc1OC,4.91
8,C=CCN(CC=C)C(=O)C1CC(=O)N(c2ccc(Br)cc2)C1 (stereo not drawn),-59.2
9,CC1CCN(S(=O)(=O)c2ccc3c4c2CC(=O)N4CC(C)S3)CC1 (stereo not drawn),7.22
10,CCCn1c2ccccc2c2cnn(CC(=O)NCCN(CC)CC)c(=O)c21,-66.6
11,O=C1CCNc2c(Cl)cc(Cl)cc21,-2.74
12,Cc1c(C(=O)NNC(=O)c2ccccc2O)oc2ccc(Br)cc12,8.46
13,c1ccc(SCc2cn3cccnc3n2)nc1,15.1
14,NC(=O)CSc1nnc(-c2cccs2)n1Cc1ccco1,-13.9
15,O=C1C=C(c2ccc(-c3ccccc3)cc2)C[C@@H](c2ccc3c(c2)OCO3)C1,7.88
16,COc1ccc(CC(=O)N(Cc2ccccc2)c2ccccc2)cc1S(=O)(=O)N1CCOCC1,1.07
17,CCOC(=O)C1=C(O)/C(=C\c2ccc(O)c(OCC)c2)N=C1C,8.17
18,Cc1ccc2nc(N(CCCN(C)C)C(=O)c3ccc(S(=O)(=O)N(C)C)cc3)sc2c1.Cl,-42.1
19,CCN1CCN(Cc2cc(=O)oc3ccc(C)cc23)CC1,-3.04
20,Cc1nnc(SCC(=O)Nc2ccc(N3CCOCC3)cc2)o1,10.3
21,Cl.O=C(NC1CCN(Cc2ccccc2)CC1)c1ccccc1OCc1ccccc1,-69.3
22,COCCNC(=O)[C@@]1(Cc2ccccc2)C=C[C@@H](C)N1C(C)=O,11.5
23,CCn1c(SCC(=O)Nc2nncs2)nnc1-c1ccco1,17.2

row,SMILES,"hERG current change (%, negative = inhibition) at 10uM [%]"
1,CCC(=O)c1ccc(N2CCN(C(=O)c3ccc(F)cc3)CC2)c(F)c1,-60
2,COc1cccc(C(=O)NC2CC3CCC(C2)N3Cc2ccccc2)c1 (stereo not drawn),-28.7
3,COc1ccc(C2C(C(=O)OCC3CCCO3)=C(C)NC3=C2C(=O)CC(c2ccco2)C3)cc1O (stereo not drawn),5.72
4,O=C(NCc1nc2ccccc2[nH]1)C1=C[C@H](c2coc3ccccc3c2=O)C[C@H](OCCCCO)O1,-50.7
5,CCN(CC)S(=O)(=O)c1ccc(N2CCCCC2)c(C(=O)Nc2ccccc2N2CCOCC2)c1,-51.1
6,O=C(CN1CCN(C(=O)c2ccccc2)CC1)Nc1ccccc1,-20.1
7,Cc1ccc(C)c(S(=O)(=O)N2CCN(CC(=O)Nc3sccc3C#N)CC2)c1,-57.7
8,COc1cc(O)sc1C=Nc1ccc(Cl)cc1,4.72
9,Cc1cc(OC(C)C(=O)NCCCn2ccnc2)c2c(C)cc(=O)oc2c1 (stereo not drawn),-15.4
10,Cc1ccc(NC(=O)CCSc2nnc(C)o2)cc1,2.48
11,Cc1ccc(N/C=C/C(=O)c2ccco2)c(O)c1,8.63
12,COc1ccc(N2CCN(c3nc(NCCc4ccc(OC)c(OC)c4)nc(OC)n3)CC2)cc1,-78.3
13,CCOC(=O)N1CCN(Cc2cn[nH]c2-c2ccc(-c3ccccc3)cc2)CC1,-54.8
14,CN(C)N1C(=O)CC(C)(c2ccc([N+](=O)[O-])cc2)C1=O (stereo not drawn),-0.575
15,COc1cc(OC)c(OC)cc1CNCCNC(=O)c1nonc1N.Cl,-0.502
16,CCS(=O)(=O)Nc1cccc(C2=NN(S(=O)(=O)c3ccc(C)cc3)C(c3ccco3)C2)c1 (stereo not drawn),12.9
17,O=C(O)CCc1ccc(-c2ccc(F)cc2)n1NC(=O)c1ccco1,8.01
18,Cc1[nH]nc2c1C1(C(=O)Nc3ccc([N+](=O)[O-])cc31)C(C#N)=C(N)O2 (stereo not drawn),24.9
19,CCN(CC)CCCN=Cc1c(O)n(-c2ccccc2C)c(=O)c2ccccc12,-52.8
20,O=C(/C=C/c1ccc([N+](=O)[O-])cc1)c1cccs1,-23.4
21,C[n+]1cn(Cc2cc(Cl)ccc2OC(F)F)c2ccccc21.[Br-],2.96
22,OC(COC(c1ccccc1)c1ccccc1)CN1CCOCC1 (stereo not drawn),-5.77
23,COCCNc1nc(CSc2ccccc2)nc2sc(C)c(C)c12,-5.97

row,SMILES,"hERG current change (%, negative = inhibition) at 10uM [%]"
1,O=C(NCCCN1CCOCC1)c1ccc(S(=O)(=O)Nc2cccc(C(F)(F)F)c2)cc1,-12.8
2,Cc1ccc(Cl)c(OCC(=O)NC2CCN(Cc3ccccc3)CC2)c1,-115
3,CCN1CCCC1CNC(=O)c1cc2c(=O)n(C)c3ccccc3c2n1C (stereo not drawn),-18.5
4,COc1ccc(S(=O)(=O)N2CCC(C)CC2)cc1N(C)S(=O)(=O)c1ccccc1,-2.12
5,COCCCNC(=O)CCc1c(C)nc2c(c(C)nn2-c2ccc(C)cc2)c1C,-7.71
6,C=CCn1c(=O)c2ccccc2n2c(SCC(N)=O)nnc12,2.96
7,Cc1csc(NC(=O)CSc2nncn2C)n1,19
8,CN(C)CCCN(C(=O)c1ccc(S(=O)(=O)N2CCc3ccccc32)cc1)c1nc2c(Cl)cccc2s1.Cl,-27.6
9,Cc1ccc(/C=N/NC(=O)CN2CCN(Cc3ccccc3Cl)CC2)o1,-23.5
10,Cc1ccnc(SCc2cn3c(C)cc(C)nc3n2)n1,-3.93
11,O=C(c1ccc(S(=O)(=O)N2CCOCC2)cc1)N1CCN(c2ccc(F)cc2)CC1,-5.3
12,Cc1ccc2c(CN3CCCCC3)cc(=O)oc2c1,-16.1
13,Cc1ccc(Nc2nc(N)nc(CN3CCC(C)CC3)n2)c(C)c1,-57.8
14,N#CCCN1CCN(C(=S)c2ccc(-c3cc(Cl)ccc3Cl)o2)CC1,-12.3
15,Cc1ccc(S(=O)(=O)N2CCN(Cc3ccccc3C(F)(F)F)CC2)cc1,-5.53
16,CC1CCN(C(=O)C(C)OC(=O)CSc2ccc([N+](=O)[O-])cc2)CC1 (stereo not drawn),-50.1
17,COc1ccc(C)cc1-n1nnnc1SCC1CCCCO1 (stereo not drawn),-14.8
18,O=C(Cc1ccccc1)N1CCN(Cc2ccc(F)cc2)CC1.O=C(O)C(=O)O,2.38
19,O=c1c2ccccc2nc(SCc2ccccc2)n1CC1CCCO1 (stereo not drawn),-6.67
20,COc1ccc(S(=O)(=O)N2CCCCC2)cc1NC(=O)CCc1nc2ccccc2c(=O)[nH]1,0.795
21,COc1ccc2c(c1)[nH]c1c(C)nccc12.Cl,-28
22,COc1cc2c(cc1OC)-c1c3c(cc4c1[C@@H](C2)N(C)CC4)OCO3,-31.7
23,CCc1cc(CNC(=O)CC2C(=O)NCCN2Cc2ccccc2C(F)(F)F)on1 (stereo not drawn),10
